The record followed here is PubChem BioAssay AID376 (PDSP, 2006).

Among all 2,000 compounds or so, about 250 (12%) were called active. This is one part of a sample in which actives are shown more often than they occur. Unmarked numbers belong to inactive results. Rule as the data show it: active = hERG blockade below about -20% or above about 20%; inactive = in between.

The target in the assay is Voltage-gated inwardly rectifying potassium channel KCNH2 (Homo sapiens) (UniProt Q12809). The assay can be described thus: modulators of KCNH2 ion channel function, cellular (AID 376).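 Also: 0% = buffer alone and 100% = reference blocker.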 The note with it: hERG-expressing cells, channel activity single-concentration screen; concentration not given here.
Voltage-gated inwardly rectifying potassium channel KCNH2 (Homo sapiens), sequence (Q12809 whole entry, looked up): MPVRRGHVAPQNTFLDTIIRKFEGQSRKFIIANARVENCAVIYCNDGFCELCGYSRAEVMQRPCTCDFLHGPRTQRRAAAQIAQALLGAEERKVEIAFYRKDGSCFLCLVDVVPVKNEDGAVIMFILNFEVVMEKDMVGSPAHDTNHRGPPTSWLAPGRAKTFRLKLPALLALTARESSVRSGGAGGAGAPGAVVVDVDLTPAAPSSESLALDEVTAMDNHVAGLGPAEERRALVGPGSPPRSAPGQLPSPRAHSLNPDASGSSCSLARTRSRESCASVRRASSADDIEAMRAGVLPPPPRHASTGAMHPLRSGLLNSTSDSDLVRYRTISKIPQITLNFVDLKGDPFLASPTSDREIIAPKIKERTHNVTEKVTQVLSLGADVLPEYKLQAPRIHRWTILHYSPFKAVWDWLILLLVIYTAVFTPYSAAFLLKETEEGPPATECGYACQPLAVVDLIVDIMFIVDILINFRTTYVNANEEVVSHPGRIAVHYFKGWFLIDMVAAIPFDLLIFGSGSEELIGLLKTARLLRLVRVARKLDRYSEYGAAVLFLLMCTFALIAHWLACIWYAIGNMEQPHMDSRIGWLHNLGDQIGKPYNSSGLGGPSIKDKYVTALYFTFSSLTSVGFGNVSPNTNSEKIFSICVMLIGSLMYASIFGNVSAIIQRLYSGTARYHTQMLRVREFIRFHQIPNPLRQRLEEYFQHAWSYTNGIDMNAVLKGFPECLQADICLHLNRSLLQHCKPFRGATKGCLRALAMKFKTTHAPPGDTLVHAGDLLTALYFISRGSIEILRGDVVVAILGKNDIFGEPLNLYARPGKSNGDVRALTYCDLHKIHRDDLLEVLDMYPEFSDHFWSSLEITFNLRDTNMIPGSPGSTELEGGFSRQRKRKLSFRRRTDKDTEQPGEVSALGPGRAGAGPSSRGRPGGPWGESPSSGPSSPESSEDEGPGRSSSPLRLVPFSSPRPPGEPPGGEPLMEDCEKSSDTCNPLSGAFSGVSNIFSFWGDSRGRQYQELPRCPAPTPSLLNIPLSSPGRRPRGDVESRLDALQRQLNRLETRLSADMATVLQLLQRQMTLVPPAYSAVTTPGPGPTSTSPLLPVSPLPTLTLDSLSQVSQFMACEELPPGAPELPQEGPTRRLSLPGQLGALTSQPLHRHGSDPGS
As for `CN(C)S(=O)(=O)c1nc(Cl)c2[nH]cnc2n1`, the hERG blockade was -2.43%. Next, `C=CCC(C(=O)O)c1ccccc1` (stereo unspecified): -1.33%. Next, `COc1ccc2c3c([nH]c2c1)C1CC2C(CC(O)C(OC)C2C(=O)O)CN1CC3` (stereo unspecified): 5.28%. Next, `O=C(O)CCNc1ncnc2nc[nH]c12`: 14%; `CC(=NNc1nc(C)cc(=O)[nH]1)C(=O)O`: -18.5%.

Turning to `NCC1OC(n2cnc3c(=O)[nH]c(N)nc32)C(O)C1O` (stereo unspecified), the hERG blockade is 5.66%. Consider `Oc1ccc(CNCc2ccccc2)c2cccnc12`, for which the hERG blockade is 7.55%. For `c1ccc(CN2COc3c(ccc4c5c(ccc34)CN(Cc3ccccc3)CO5)C2)cc1` the value was -6.83%; for `COc1cc(NCCC2CCCCN2)c2ncccc2c1` (stereo unspecified), 7.01%; for `O=C(O)Cn1ccnc1[N+](=O)[O-]`, -10.9%.

Turning to `CN(C)Cc1cc(C(F)(F)F)ccc1C(O)(c1ccccc1)c1ccccc1`, the hERG blockade is 21.7% (active). In the case of `Cc1cc(Cl)nc2ccc(Cc3ccc4nc(Cl)cc(C)c4c3)cc12`, the hERG blockade is -16.7%. For `NS(=O)(=O)c1ccc(N=Nc2ncccc2O)cc1` the value was 17.7%; for `N#CC(C#N)=CNCCN1CCN(C=C(C#N)C#N)CC1`, -5.6%. For `Cc1ccc(S(=O)(=O)Nc2ccccc2C=O)cc1` the value was 5.12%; for `OCC1OC(n2cnc3c(SCc4ccccc4)ncnc32)C(O)C1O` (stereo unspecified), 22.8% (active); for `O=C(O)CSc1nc2ccccc2[nH]1`, -15.3%. As to `S=C(S)NCCCn1ccnc1`, the hERG blockade is -3.79%. `Nc1nc(N)nc(CCCCc2nc(N)nc(N)n2)n1`: the hERG blockade is 8.11%. `CC1CCC2C(C)C3C(CC4C5CC=C6CC(O)CCC6(C)C5CC(O)C43C)N2C1` (stereo unspecified): the hERG blockade was -3.2%.

On to `O=C(O)c1ccccc1C(=O)c1ccc2c(c1)Cc1ccccc1-2`, for which the hERG blockade was -16.1%. For `CN=C(N)N=C(N)Nc1cc2ccccc2c2ccccc12` the value was -54.4% (active); for `Oc1cccc2ccc(SSc3ccc4cccc(O)c4n3)nc12`, 0.631%. Next, `O=C(O)CCC(=O)c1ccc2sc3ccccc3c2c1`: -5.18%; `Fc1cccc(Cl)c1C=NN=C1c2ccccc2-c2ccccc21`: 4.24%; `O=C1c2ccccc2C(=O)c2c(Nc3cc4c5c(ccc6c7ccc8c9c(cc(Nc%10cccc%11c%10C(=O)c%10ccccc%10C%11=O)c(c3c56)c97)-c3ccccc3C8=O)C(=O)c3ccccc3-4)cccc21`: 34.1% (active).

In the case of `CC(CCN)(CCN)[N+](=O)[O-]`, the hERG blockade is -18.2%. On to `Cc1cn(CCC(N)C(=O)O)c(=O)[nH]c1=O` (stereo unspecified), for which the hERG blockade was 2.71%. `Cc1ccc(CCCC(=O)O)cc1C`: the hERG blockade was 6.44%. For `c1ccc(CCc2cccnc2)nc1` the value was 5.71%; for `N=c1ncn(CC=Cc2ccccc2)c2nc[nH]c12`, 15.2%. Next, `N=C(N)SCc1ccc(Cl)cc1Cl` (tested in a mixture with another compound): 30.7% (active). Turning to `CN(C)CC(C)(C)CN1c2ccccc2Sc2ccccc21`, the hERG blockade is 22.5% (active). For `Nc1nc(N)c(-c2cccc(C(F)(F)F)c2)c(Cc2cccc(C(F)(F)F)c2)n1` the value was 11%; for `O=C(c1nc2ccc([N+](=O)[O-])cc2[nH]c1=O)C(O)c1ccc2c(c1)OCO2` (stereo unspecified), -14.1%. For the molecule `c1ccc(CN2CCC3(CC2)SSC2(CCN(Cc4ccccc4)CC2)SS3)cc1`, the hERG blockade is 1.07%. For `Cc1ccc2nc(NN=Cc3cccc(C)n3)cc(C)c2c1`, the hERG blockade is 26.3% (active).

Turning to `O=S(=O)(O)c1cc(N=Nc2cccc3ccccc23)c(O)c2ncccc12`, the hERG blockade was 10.6%. Next, `O=C(O)C(=Cc1ccnc2ccccc12)C(=O)O`: 3.04%. For `NS(=O)(=O)c1cc(C(=O)O)c(O)c2ccccc12` the value was 2.98%. For `Nc1ncnc2c1nc(-c1ccccc1)n2C1OC(CO)C(O)C1O` (stereo unspecified) the value was -5.56%; for `c1ccc2c[n+](CCCC[n+]3ccc4ccccc4c3)ccc2c1`, 22% (active); for `CC(Br)C(=O)c1ccc2cc(Br)c3ccccc3c2c1` (stereo unspecified), 8.72%. Consider `O=C(O)CCC1(C(=O)O)CCC(=O)c2ccccc21` (stereo unspecified), for which the hERG blockade was 6.22%. As to `O=C(SCc1cccc2ccccc12)c1ccc(Cl)cc1`, the hERG blockade was -11.8%.

In the case of `CN(C)CN1C(=O)SC(=C2C(=O)N(CN(C)C)c3ccccc32)C1=O`, the hERG blockade is -4.39%. For `NC(CSCc1ccccc1)C(=O)O` (stereo unspecified) the value was -2.53%; for `CC(C)C(Sc1nc(N)nc2nc[nH]c12)C(=O)O` (stereo unspecified), 1.36%; for `COc1nc(N)nc2c1ncn2C1CC(O)C(CO)O1` (stereo unspecified), 12%. Next, `CN(CCO)Cc1ncccc1O`: -0.376%; `c1nc(NCCc2cnc[nH]2)c2[nH]cnc2n1`: -31% (active). Take `COc1ccc(CC[N+]2(C)COc3cc4oc(=O)cc(C)c4cc3C2)cc1OC` (stereo unspecified): the hERG blockade is 11%.

On to `O=C(O)CCC(=O)c1ccc[nH]1`, for which the hERG blockade was 1.12%.

In the case of `OCC(CCc1c[nH]c2ccccc12)c1c[nH]c2ccccc12` (stereo unspecified), the hERG blockade was 53.3% (active). `CC1CCC(O)(C(C)(C(=O)O)c2ccccc2)CC1` (stereo unspecified): the hERG blockade was 5.36%. `CC(CO)(CO)Nc1ncnc2ccccc12`: the hERG blockade was 2.95%. As to `N=C(c1ccc2ccccc2c1)c1ccccc1Cc1ccccc1`, the hERG blockade is 9.45%. For `O=C(O)C1CC=CCC1C(=O)Nc1cccc(O)c1` (stereo unspecified) the value was 7.36%; for `CN(C)Cc1cc(C(C)(C)C)ccc1-c1ccc(C(C)(C)C)cc1CN(C)C`, 17.8%. For the molecule `Cc1cc(C(C)(C)C)cc(CNC2CCCCC2)c1O`, the hERG blockade is -1.49%. For `O=C(O)c1ccc([N+]2=Cn3c(nc4ccccc43)C2)cc1`, the hERG blockade is 6.37%. As to `CCN(CC)CCN1C(=O)c2cccc3cc(N)cc(c23)C1=O`, the hERG blockade is -2.82%. In the case of `O=C1Nc2ccccc2C1=Nc1ccc(S(=O)(=O)Nc2nccs2)cc1`, the hERG blockade is -2.12%. Next, `Nc1ccccc1SCc1csc(-c2ccc(Cl)cc2)n1`: 4.83%. For `CCC12CCCN3CCc4c(n(c5ccccc45)C(=O)C1)C32` (stereo unspecified) the value was 37.7% (active). For `CCC1=C(CC2NCCc3ccccc32)CC2c3cc(OC)c(OC)cc3CCN2C1` (stereo unspecified) the value was 47.5% (active); for `O=C(O)CC(=Cc1ccccc1)C(=O)O`, -18.3%; for `CCC(Nc1ncnc2nc[nH]c12)C(=O)O` (stereo unspecified), -0.207%. Take `Nc1ccc(S(=O)(=O)NCc2nccs2)cc1`: the hERG blockade was 17.3%. In the case of `O=C(O)CSc1ncccc1[N+](=O)[O-]`, the hERG blockade was -20.2% (active). Next, `O=C(O)C(Cc1ccccc1)Cc1ccccc1`: -4.1%; `CC(C)Cn1cnc2c(Sc3c([N+](=O)[O-])ncn3C)nc(N)nc21`: 4.65%. For `CCN(CC)CC[n+]1ccc2c(C)c3[nH]c4ccc(O)cc4c3c(C)c2c1` the value was 45.4% (active). Next, `Clc1ccc(-c2nnc(-c3cccc4ccccc34)o2)cc1Cl`: -2.83%; `COc1ccc2nccc(SCC(=O)O)c2c1`: -9.78%. Turning to `Cc1c(S(=O)(=O)O)ccc(N=Nc2c(O)c(C(=O)O)cc3ccccc23)c1Cl`, the hERG blockade was 2.42%.

Turning to `NC(N)=NN=Cc1ccc(C2CCNCC2)cc1`, the hERG blockade is 6.62%. `O=C(O)CCSCc1ccccc1`: the hERG blockade was -0.0927%. On to `O=C(O)c1cc2c(cc1S(=O)(=O)O)C1C(C3C2C2(Cl)C(Cl)=C(Cl)C3(Cl)C2(Cl)Cl)C2(Cl)C(Cl)=C(Cl)C1(Cl)C2(Cl)Cl` (stereo unspecified), for which the hERG blockade was 3.63%. Next, `O=C1C(Cl)=C(Nc2ccc(S(=O)(=O)Nc3ccccn3)cc2)C(=O)c2ccccc21`: 9.57%; `CC(C)(CCC(C)(C)c1ccccc1)c1ccccc1`: 1.92%.

`Nc1ccc(S(=O)(=O)c2ccc(NC(=O)c3cccnc3)cc2)cc1`: the hERG blockade was 12.7%. Next, `CN(C)Cc1nsc(N(C)C)n1`: 2.33%; `Cc1cc2nc3[nH]c4c(Cl)cc(Cl)cc4c3nc2cc1C`: -2.06%. Next, `O=C1c2ccccc2C(=O)N1c1ccc(Cc2ccc(N3C(=O)c4ccccc4C3=O)cc2)cc1`: -0.893%; `Cn1c(=S)c2[nH]c(SCCN3C(=O)c4ccccc4C3=O)nc2n(C)c1=O`: 13.4%; `CCOC(=O)C(O)Cc1cnc2ccccc2n1` (stereo unspecified): 19.4%. For the molecule `NC(Cc1cccnn1)C(=O)O` (stereo unspecified), the hERG blockade is 5.87%.

`O=C(c1ccccc1)C(Nc1ccc2ccccc2c1)c1ccccc1` (stereo unspecified): the hERG blockade is 25.3% (active). With `Cc1cc(Cc2cc(C)cc(C(C)(C)C)c2O)c(O)c(Cc2cc(C)cc(C(C)(C)C)c2O)c1`, the hERG blockade is 15.5%.

Consider `O=C(NCCO)c1ccc(Cl)cc1`, for which the hERG blockade is 5.8%. As to `O=C(O)C(Cc1ccccc1-c1ccccc1)C(=O)O`, the hERG blockade is 19.4%. For `O=C(O)CSc1nnc2c3ccccc3c3ccccc3c2n1` the value was -2.16%. Next, `C[N+](C)(C)CC(=O)NN=Cc1c(O)ccc2ccccc12`: -4.06%; `O=C(O)CCC(=O)Nc1ccc2ccccc2c1`: 10%. For `CC(=NNc1ccc2ccccc2n1)c1ccccc1O` the value was 8.91%.
